Results taken from PubChem BioAssay AID651704 (Broad Institute, 2012).
“And” between values parts separate entries of the source, which are not always exact repeats. Equal entries are not always repeated. Hit rate of the full screen: of about 350,000 compounds, about 1,600 (0.46%) were called active.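 The calls were made as follows: active = every replicate reaching a set inhibition limit, whatever the replicate mean (cut at about 25% in these data); inconclusive = mean inhibition reaches that limit but some replicates miss it; inactive = the rest.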 The sample as a whole holds a higher share of actives than the screen did.

These molecules were tested against Protein AF-9 (Homo sapiens) (UniProt P42568) (assay: inhibitors of AF4 peptide binding to AF9, primary screen, biochemical, AlphaScreen, biotin-AF4 peptide, FLAG-AF9, single point (AID 651704;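 also: 0% = plate neutral control median and 100% = total signal loss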)). Settings: at 10 µM, active compounds read high.
Sequence of Protein AF-9 (Homo sapiens) (P42568 whole entry, looked up): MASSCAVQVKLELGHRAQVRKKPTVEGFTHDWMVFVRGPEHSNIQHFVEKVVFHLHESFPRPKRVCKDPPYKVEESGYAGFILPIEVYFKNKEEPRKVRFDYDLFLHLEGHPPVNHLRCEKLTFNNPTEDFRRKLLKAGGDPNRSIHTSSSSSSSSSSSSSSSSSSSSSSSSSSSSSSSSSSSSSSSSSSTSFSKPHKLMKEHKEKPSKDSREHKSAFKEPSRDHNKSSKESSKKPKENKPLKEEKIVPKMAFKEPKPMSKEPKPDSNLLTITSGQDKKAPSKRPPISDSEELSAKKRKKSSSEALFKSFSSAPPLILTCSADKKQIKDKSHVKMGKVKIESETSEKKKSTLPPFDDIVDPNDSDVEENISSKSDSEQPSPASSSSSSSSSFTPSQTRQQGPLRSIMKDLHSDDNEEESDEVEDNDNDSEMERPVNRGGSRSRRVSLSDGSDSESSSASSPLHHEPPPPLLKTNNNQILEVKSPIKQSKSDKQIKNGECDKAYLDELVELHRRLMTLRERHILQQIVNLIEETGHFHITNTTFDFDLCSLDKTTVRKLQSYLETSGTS

| SMILES | inhibition |
| --- | --- |
| Cc1ccc(S(=O)(=O)NCC[C@H]2CC[C@H](NC(=O)c3ccccn3)[C@H](CO)O2)cc1 | 1.07% (inactive) |
| NC(=O)CSc1nnc(NC(=O)c2ccc3ccccc3c2)s1 | -1.88% (inactive) |
| CCC(=O)N1CC2(C1)CN(Cc1cc(F)ccc1F)[C@@H](CO)c1[nH]c3cc(OC)ccc3c12 | -4.95% (inactive) |
| CN(C)CCNC(=O)c1cccc(-c2cnc3c(NC=O)cc(-c4cccc(C(F)(F)F)c4)cn23)c1 | 37.1% (active) |
| COc1ccccc1NC(=O)Nc1ccc2c(c1)OC[C@H](C)NC[C@H](C)[C@@H](OC)CN(C)C2=O | 1.19% (inactive) |
| C/C=C/c1ccccc1[C@@H]1[C@@H](C#N)N(C(=O)Cc2ccccn2)[C@H]1CO | 0.68% (inactive) |
| O=C(CC1CC1)N[C@@H]1C[C@@H]2O[C@H](CO)CC[C@@H]2O[C@@H]1CCc1ccc(C#Cc2ccccc2)cc1 | -5.03% (inactive) |
| CC(C)CC(CO)N1CCN(C(=O)c2ccc(Cl)cc2Cl)CCC1=O (centres undefined) | 38.9% (active) |
| CCC(=O)N1C[C@@H](C)[C@H](OC)CN(C)C(=O)c2cc(NC(=O)NC3CCCC3)ccc2OC[C@H]1C | -2.77% (inactive) |
| Cc1cc2c(cc1C)NC1(C[C@H]3CCC(=O)N4CC[C@@H](C1)[C@@H]34)C(=NC(C)(C)CC(C)(C)C)N2 (some centres undefined) | 54.9% (active) |
| CC(=O)c1ccc(OCC(O)CN2CCN(S(=O)(=O)c3cccc(Br)c3)CC2)cc1 (centres undefined) | 0.541% (inactive) |
| CO[C@@H]1CN(C)C(=O)c2ccc(NC(C)=O)cc2OC[C@@H](C)N(Cc2ccc(-c3ccccn3)cc2)C[C@H]1C | 2.32% (inactive) |
| C[C@H](CO)N1C[C@H](C)[C@H](CN(C)Cc2ccc3c(c2)OCO3)OCCCC[C@H](C)Oc2ccc(NC(=O)c3ccccc3)cc2C1=O | 4.39% (inactive) |
| CCS(=O)(=O)N1CCC(N2CCN(c3ccccc3)CC2)CC1 | -4.72% (inactive) |
| Cc1cccc(C)c1NC(=O)CNC(=O)c1ccc2c(c1)OCCO2 | -2.49% (inactive) |
| CCCCNC(=O)CN1C(=O)NC(Cc2ccccc2)(Cc2ccccc2)C1=O | 51% (active) |
| COc1ccc(N2CCN(S(=O)(=O)c3ccc4c(c3)N(C(C)=O)CCO4)CC2)cc1 | 1.85% (inactive) |
| Cc1ccccc1C(=O)N1CCN(c2ccc(NC(=O)c3cccs3)cc2)CC1 | 0.817% (inactive) |
| Cc1ccc2cc(C)c(N3CCN(c4ccc(F)cc4)CC3)nc2c1 | -1.83% (inactive) |
| CCNC(=O)C[C@@H]1CC[C@@H]2[C@H](COC[C@H](O)CN2S(=O)(=O)c2ccc(Oc3ccccc3)cc2)O1 | -1.5% (inactive) |
| C[C@H]1CN([C@@H](C)CO)C(=O)c2c(c3ccccc3n2C)-c2ccccc2CO[C@H]1CN(C)Cc1ccc2c(c1)OCO2 | 1.72% (inactive) |
| COc1ccc(NS(=O)(=O)c2cc(NC(=O)C3CCCCC3)ccc2N2CCOCC2)cc1 | 1.75% (inactive) |
| O=C(Nc1ccccc1)C1CCN(C(=O)c2ccc(Br)cc2)CC1 | -2.26% (inactive) |
| COc1ccc2c3c(n(C)c2c1)[C@@H](CO)N(C(=O)Nc1cccc(F)c1)CC31CCN(Cc2nccs2)CC1 | 28.6% (active) |
| CC(C)NC(=O)Nc1ccc2c(c1)C(=O)N([C@@H](C)CO)C[C@H](C)[C@H](CN(C)C(=O)NC1CCCCC1)OCCCC[C@@H](C)O2 | -3.2% (inactive) |

| SMILES | inhibition |
| --- | --- |
| C[C@H](CO)N1C[C@H](C)[C@H](CN(C)CC2CCCCC2)OCCCC[C@H](C)Oc2ccc(NC(=O)c3ccncc3)cc2C1=O | -4.16% (inactive) |
| CNC(=O)CN1C(=O)NC(c2ccccc2)(c2ccccc2)C1=O | 0.637% (inactive) |
| CCC(=O)N1C[C@H](C)[C@H](OC)CN(C)C(=O)c2cc(NC(=O)Nc3cccc(F)c3)ccc2OC[C@@H]1C | 2.75% (inactive) |
| Cc1noc(C)c1S(=O)(=O)N(C)C[C@@H]1OCCCC[C@H](C)Oc2ccc(NC(=O)NC(C)C)cc2C(=O)N([C@H](C)CO)C[C@@H]1C | 1.67% (inactive) |
| COc1cccc(S(=O)(=O)Nc2ccc3c(c2)[C@H]2C[C@H](CC(=O)O)O[C@H](CO)[C@H]2O3)c1 | -1.01% (inactive) |
| O=C(Cc1cccnc1)N1CC(=O)N2[C@@H](CO)[C@@H](c3ccc(C#CC4CCCC4)cc3)[C@@H]2C1 | 0.34% (inactive) |
| O=C(Nc1c[nH]c(=O)[nH]c1=O)OCc1ccccc1 | 2.62% (inactive) |
| CCCC(C)NC(=O)C1CCN(C(=O)C2CC(=O)N(c3ccc(C)cc3)C2)CC1 (centres undefined) | -6.07% (inactive) |
| COc1cc(CN2CC3(CN(S(=O)(=O)c4cn(C)cn4)C3)c3c(n(C)c4cc(OC)ccc34)[C@H]2CO)cc(OC)c1 | 12.6% (inactive) |
| O=C(NCCCN1CCOCC1)c1ccc([N+](=O)[O-])cc1[N+](=O)[O-] | -2.14% (inactive) |
| CCOc1cc(N2CCOCC2)c(OCC)cc1NC(=O)c1ccc(C)s1 | 13.4% (inactive) |
| CO[C@@H]1CN(C)C(=O)c2ccc(NC(=O)NC(C)C)cc2OC[C@@H](C)N(C)C[C@H]1C | -3.29% (inactive) |
| COc1ccc(OCC(=O)Nc2ccc(N3CCC(C)CC3)cc2)cc1 | 1.34% (inactive) |
| CC(O)c1ccc(OCCN(C)c2ccccn2)cc1 (centres undefined) | -3.42% (inactive) |
| CC(C)C#Cc1ccc([C@H]2[C@@H](CO)N3C(=O)CN(C(=O)Cc4ccccc4)C[C@H]23)cc1 | -0.595% (inactive) |
| CO[C@H]1CN(C)C(=O)c2ccc(NC(=O)C3CC3)cc2OC[C@@H](C)N(Cc2ccc(F)cc2)C[C@@H]1C | 2.37% (inactive) |
| C[C@H](CO)N1C[C@H](C)[C@H](CN(C)C(=O)CCN(C)C)OCc2ccccc2-c2c(n(C)c3ccccc23)C1=O | 2.11% (inactive) |
| Cc1cc(C)nc(N/N=C/c2c(CO)cnc(C)c2O)n1 | -5.08% (inactive) |
| COc1ccc2c3c(n(C)c2c1)[C@H](CO)N(C(=O)Nc1cccc(F)c1)CC31CN(Cc2nccs2)C1 | 7.77% (inactive) |
| COc1ccc2c3c(n(C)c2c1)[C@@H](CO)N(C(=O)CN1CCOCC1)CC31CN(C(=O)CC2CC2)C1 | 0.071% (inactive) |
| O=C(C[C@H]1CC[C@H]2[C@@H](COC[C@H](O)CN2C(=O)Nc2ccc(Cl)cc2)O1)NCC1CC1 | 2.2% (inactive) |
| C/C(=N\NS(=O)(=O)c1ccc(Cl)cc1)c1ccc(NC(=O)c2ccco2)cc1 | 26.4% (active) |
| C[C@@H]1CN([C@H](C)CO)C(=O)c2c(c3ccccc3n2C)-c2ccccc2CO[C@@H]1CN(C)Cc1ccc(F)cc1 | 0.52% (inactive) |
| C[n+]1ccc(/C=C/c2c[nH]c3ccccc23)cc1 | 11.9% (inactive) |
| CN(C)C(=O)C[C@@H]1C[C@@H]2c3cc(NC(=O)C4CCOCC4)ccc3O[C@@H]2[C@@H](CO)O1 | -3.12% (inactive) |

| SMILES | inhibition |
| --- | --- |
| Cc1ccc(Nc2ccccc2N)cc1 | 49% (active) |
| C[C@H]1CN([C@@H](C)CO)C(=O)c2cc(-c3ccc(C#N)cc3)cnc2O[C@@H]1CN(C)Cc1ccncc1 | -0.44% (inactive) |
| O=C(NCCc1ccc(C(F)(F)F)cc1)c1ccc2c(c1)OCO2 | -0.679% (inactive) |
| COc1ccc(NC(=S)NCC2CCN(c3ccc(OC)cc3)C2)cc1 (centres undefined) | 28.9% (active) |
| O=C(NC1CCCCC1)N1CC2(C1)[C@@H](c1ccccc1)[C@@H](CO)N2CC1CCOCC1 | -1.54% (inactive) |
| O=C(c1ccc(F)cc1)n1c(=S)nc2ccccn21 | 37.5% (active) |
| Cc1noc(C)c1NC(=O)N(C)C[C@H]1Oc2ccc(N(C)C)cc2CC(=O)N([C@H](C)CO)C[C@H]1C | -0.871% (inactive) |
| O=C(c1ccccc1)c1ccc(C(=O)N2CCN(c3ccccc3)CC2)cc1 | -1.66% (inactive) |
| CCCN1[C@@H]2c3ccc(-c4ccccc4)c(=O)n3C[C@@H]2[C@@H](CO)[C@@H]1C(=O)N(C)C | -2.05% (inactive) |
| Oc1c(CN2CCN(c3ccc(F)cc3)CC2)cc(Cl)c2cccnc12 | 41.3% (active) |
| COc1ccc(Cn2c(=S)[nH]c3cc(C(=O)NCCCN4CCOCC4)ccc3c2=O)cc1 | -9.96% (inactive) |
| C[C@@H]1CN([C@@H](C)CO)C(=O)c2cc(-c3ccc(F)cc3)cnc2O[C@@H]1CN(C)Cc1ccc(C(=O)O)cc1 | -2.45% (inactive) |
| Nc1ccc(N=Nc2ccccc2Cl)c(N)n1 | 31.4% (active) |
| CN(C)CCNC(=O)c1ccc(-c2cn3c(-c4ccc(Oc5ccccc5)cc4)cnc3cn2)cc1 | 34.2% (active) |
| CSC(=S)N/N=C/c1c[nH]c2ccccc12 | 33.1% (active) |
| C/C=C/c1ccc([C@@H]2[C@@H](CO)N(C(=O)CN(C)C)C23CN(C(=O)C2CCCC2)C3)cc1 | 4.6% (inactive) |
| CN(C)c1ccc(Nc2c3c4c(cccc4n(C)c2=O)C(=O)c2ccccc2-3)cc1 | 64.1% (active) |
| CC(C)CC#Cc1cnc2c(c1)C(=O)N([C@@H](C)CO)C[C@@H](C)[C@@H](CN(C)C(=O)c1cccnc1)O2 | -2.62% (inactive) |
| COC(=O)[C@H]1[C@H]2C[C@H]3c4[nH]c5ccccc5c4CCN3C[C@@H]2CC[C@@H]1O | 10.9% (inactive) and 1.82% (inactive) |
| Oc1c(CN2CCCC2)cc(COCc2ccccc2)c2cccnc12 | 6.56% (inactive) |
| Cc1ccc(NC(=O)c2ccco2)cc1 | 2.52% (inactive) |
| CCCC#Cc1ccc([C@H]2[C@@H](CO)N3C(=O)CN(C(=O)c4ccncc4)C[C@H]23)cc1 | -2.78% (inactive) |
| CC(C)NC(=O)N(C)C[C@H]1OCCCC[C@H](C)Oc2ccc(NS(=O)(=O)c3ccc(Cl)cc3)cc2C(=O)N([C@@H](C)CO)C[C@H]1C | -0.682% (inactive) |
| Cc1ccc(S(=O)(=O)N2CCN(C(=O)N3CCOCC3)CC2)c(C)c1 | -6.49% (inactive) |
